# Test results from the supplement of paper PMC11417369.
# ± gives the standard deviation of the averaged measurements. The full ranking holds about 25,000 sequences; the median of “ln(normalized median fluorescence intensity)” is about 8.9, and the highest 2% start at about 10. This excerpt belongs to a sample that is enriched for the highest values.
# System: PfAP2-LT AP2 domain (GST-tagged)
# Experiment: gcPBM binding intensity (ln(normalized median fluorescence intensity)); higher = stronger DNA binding
# How it was run: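 Binding intensity values are the highest Masliner-normalised natural-log median intensity among replicate spots of either probe orientation. The binding step lasted 1 h in 1× PBS with 1% milk, 0.2 mg/ml BSA, 0.5% salmon testes DNA and 0.03% Triton X-100, using GST-tagged P. falciparum DNA-binding domains expressed in E. coli on an Agilent 4 × 180k array of primer-extended double-stranded 36-bp intergenic genomic probes plus negative controls. Alexa488 anti-GST antibody and a 488 nm scan detected bound protein.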
row,Sequence,gcPBM binding intensity (ln)
1,TAAAAAAAAAAAAATACACACACACCGATATATATA [CACACA_site8498],9.76 ± 0.19
2,AAATAAATAAAAAACACACACAAATAAATAAATATA [CACACA_site2249],9.46 ± 0.39
3,ATAGACAGCGCACAAACACACAAACACCCACCCACA [CACACA_site8043],9.99 ± 0.31
4,ATATAATATATATATAAACACACAAAAAAAATTATA [CACACA_site8434],8.97 ± 0.45
5,ATATTCTTTTTATGTGGTACTAATTTTTTTTTTTTA [XGTACX_site3791],8.66 ± 0.57
6,TATAACATAAAACACACACACATACATACACAAAAA [CACACA_site1804],10.1 ± 0.15
7,ATAAATAAAGGACACACACACACACTAGAAAAAAAA [CACACA_site5450],10.2 ± 0.3
8,TACATACACAGACACACACACATATAAATATAAATA [CACACA_site7641],9.78 ± 0.28
9,AACATATACACGAACACACACACATATATATATATA [CACACA_site502],10.3 ± 0.26
10,TCTTTTTGCATGTGTGTGCGCACAAAATACACAAAA [GTGCAC_site9718],9.39 ± 0.3
11,AAAAAAAAAAAAAACACACACATATAAATATAAATA [CACACA_site6972],9.37 ± 0.45
12,AAAAAAATGAAACACACACACACATATATATATATA [CACACA_site1043],10.1 ± 0.085
13,ATAACAATTATTTGTCGACACACGTATATGTTATTT [CACACA_site1766],9.41 ± 0.38
14,AACAAAAAAACAAACACACACACACCCATATATATA [CACACA_site3652],10.03 ± 0.042
15,AAATATAATAAAATGACACACGCATATATATATATA [CACACA_site8900],9.775 ± 0.064
16,GTTAATTATTAAATTTGTACTCATATATATTATATA [XGTACX_site6862],8.71 ± 0.53
17,TAAGACATGATATATACACACCTTGTTTTAATTTTC [CACACA_site5282],8.86 ± 0.45
18,CGCGCACCCAGACACACACACACACCCATATATATA [CACACA_site2203],9.96 ± 0.25
19,CAAAAGGATAGGCACACACACACACCGATATATATA [CACACA_site8685],10.1 ± 0.21

row,Sequence,gcPBM binding intensity (ln)
1,ATTATGCACAGACACACACACACACTACTAAAAAAT [CACACA_site7252],10.2 ± 0.28
2,TATATATATATTTATACACACACATATATTTATATA [CACACA_site8054],9.13 ± 0.29
3,TTTTCAATTAATAATACACACATGTATATATCATTA [CACACA_site7539],8.81 ± 0.43
4,AAAAGGAAAAATATCACACATATATATATATATATA [CACACA_site5586],9.76 ± 0.45
5,AGCAAATACAAACACACACACACATATACATATATA [CACACA_site3497],10.1 ± 0.26
6,TGGAGATTTTTAAAGACACACAGGTAAGAATAATAA [CACACA_site1582],8.77 ± 0.47
7,TGCATATACTCAAGCACACATATATATATATATATA [CACACA_site4733],9.76 ± 0.13
8,AAAAAAAAAAAAAACACACACACAATAGTATATAAA [CACACA_site957],9.55 ± 0.43
9,AATAATATATATTGTACACACAAAATGGGAAAAAAA [CACACA_site5100],9.1 ± 0.33
10,TTCGTTATATTTTGATGTACTGATTCATATATATAT [XGTACX_site1835],9.09 ± 0.42
11,AAAAAAAAAAAACATACACACATACATACATATATA [CACACA_site8222],9.26 ± 0.35
12,AATTAAAATACAAATGTATGCATGTCTCATATAGAA [TGCATGCA_site822],8.78 ± 0.43
13,CACGCGCACCAACACACACACACACCCATATATATA [CACACA_site2204],10.3 ± 0.4
14,TACATATATATAAATACACACACACCCACCTTATAA [CACACA_site9346],9.88 ± 0.15
15,AAAACAAACAGACACACACACATATATATATATATA [CACACA_site3655],10.4 ± 0.24
16,TAAAAGTTAATATAAACACACAAAAATTAATAAATA [CACACA_site6316],8.73 ± 0.45
17,TAATGGAATAAAAATTGTACATATTTTTTTTTTTTT [XGTACX_site7669],8.45 ± 0.36
18,TATTATATATATGGAAGTACAGGTATATCGTTTTTC [XGTACX_site3771],8.73 ± 0.4
19,ACCTTTTGGATTATATGTACATATATATATATATAT [XGTACX_site2687],9.61 ± 0.26

row,Sequence,gcPBM binding intensity (ln)
1,ATATGCTATTTACTAGTGCAAAATATTTAAAATATG [GTGCAC_site9517],8.61 ± 0.36
2,AAAAAAAAAAAACATACACACATACATACCTATATA [CACACA_site6575],9.33 ± 0.3
3,CGCCCACAGATATATACACACATATATAAATAAATA [CACACA_site6877],9.04 ± 0.33
4,GTGGTTGTAATGGTGGTGCATATTGTATATTATGTT,9.515 ± 0.078
5,AACAAACACGGACACACACACACACTAGAATGATTA [CACACA_site5364],10.2 ± 0.31
6,ATATTATTTTATTTTTGTACAGATATCTTTAAAAAA [XGTACX_site3734],8.42 ± 0.37
7,AAAGAAGGGAAACACACACACACACCCACAAAAAAA [CACACA_site3766],10.18 ± 0.099
8,ACAAATAAATAAAAAACACACACAAATAAATAAATA [CACACA_site8708],9.57 ± 0.38
9,GTATGTATGTATGTATGTACGTATGTATGTATATAT [XGTACX_site3369],9.2 ± 0.36
10,TATAAAAAGCATAACACACACATGTCAATATATATA [CACACA_site1111],9.31 ± 0.35
11,CATACATACAGACACACACACATATTTATATTTATA [CACACA_site6172],9.9 ± 0.41
12,ATATTAGTCGAATGATGTACACACATACAAAACATT [XGTACX_site8613],9.28 ± 0.45
13,ACCATTTGTAGGTAAACACACATTATTATTAATATC [CACACA_site2635],8.93 ± 0.4
14,TATTTTTATTTTACATTATTTGTTTATAATTCTTAA [CACACA_negctrl_site1358],8.53 ± 0.57
15,TATATTGCCCTTCACACACACACATATATATATATA [CACACA_site2492],10 ± 0.13
16,TCTTTTTTTTTTACTAGTACTTAAAAAAAAAATATG [XGTACX_site4395],8.28 ± 0.55
17,GAATAATATGGACATACACACATATACATACATATA [CACACA_site2114],9.27 ± 0.39
18,TATATATTCATATGTTGTACATAAATACAAATAAGA [XGTACX_site5602],8.69 ± 0.44
